Results on five compounds are retold here after PubChem BioAssay (EPA / NIEHS).

Some structures have more than one record in an assay (separate samples or runs), and their calls can disagree. Calls of active or inactive are those of the source. The calls were made as follows: active = hit-call score of the fitted dose curve at least 0.9, where 1 is the maximum; inactive = score below 0.9.

For orientation: AC50 means the concentration giving half of the maximal activity seen.

The nature of test [1]: ATG_CRE_CIS: Attagene CIS-FACTORIAL HepG2 Assay for human cAMP Responsive Element (CRE) binding protein 3 (AID 2282926). The settings on record: HepG2 CRE cis-reporter, Attagene multiplexed mRNA; actives raise or lower the signal. The gist of the method:
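Induced reporter mRNA from a CRE cis element, measured in HepG2 among many multiplexed units at 24 h. Detection used RT-PCR plus capillary electrophoresis of fluorescent fragments; DMSO served as negative control.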

For test [2], the target named is CCAAT/enhancer-binding protein beta (Homo sapiens) (UniProt P17676). The experiment in a line: ATG_C_EBP_CIS: Attagene CIS-FACTORIAL HepG2 Assay for human CCAAT/Enhancer Binding Protein (C/EBP) beta (AID 2282927). The settings on record: HepG2 Attagene cis-factorial transcription factor reporter; actives raise or lower the signal. A digest of the protocol:
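Following a 24 h incubation with test chemical, transfected HepG2 cells yielded RNA whose reporter transcripts were quantified by RT-PCR and fluorescent capillary electrophoresis, with DMSO serving as baseline for bidirectional fitting.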

Test [3] in a line: ATG_CMV_CIS: Attagene CIS-FACTORIAL HepG2 Assay for human CMV (Internal Marker) (AID 2282928).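 Also: endpoint acts as a background internal control marker rather than a target.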 Conditions: HepG2 CMV promoter reporter, transcription factor profiling; actives raise or lower the signal. A digest of the protocol:
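Fluorescence intensity of RT-PCR-derived reporter fragments, resolved by capillary electrophoresis, gives the signal. HepG2 liver cells bearing transfected cis-element reporters were treated 24 h; activity in either direction was fit relative to DMSO-treated controls.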

A short description of test [4]: ATG_DR4_LXR_CIS: Attagene CIS-FACTORIAL HepG2 Assay for human Liver X Receptor (LXR), DR4 submotif (AID 2282929). Conditions: HepG2 Attagene DR4 cis-reporter, mRNA transcription; actives raise or lower the signal. The gist of the method: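 HepG2 cells were transiently transfected with multiple cis-regulated reporter units and dosed for 24 hours. The DR4 reporter mRNA was quantified by RT-PCR, 6-FAM labelling and capillary electrophoresis. Bidirectional fits used DMSO as baseline.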

Test [5] has as its target Aryl hydrocarbon receptor (Homo sapiens) (UniProt P35869). Description: ATG_Ahr_CIS: Attagene CIS-FACTORIAL HepG2 Assay for human Aryl Hydrocarbon Receptor (Ahr) (AID 2282930). Conditions: HepG2 AhR cis-factorial reporter transcription; actives raise or lower the signal. A digest of the protocol: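 Values derive from bidirectional fitting against DMSO negative control. Underlying signal: cis-element reporter mRNA in transiently transfected HepG2, harvested 24 h post-dose and measured by RT-PCR plus capillary electrophoresis.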

Test [6] can be described thus: ATG_AP_1_CIS: Attagene CIS-FACTORIAL HepG2 Assay for human Activator Protein 1 (AP-1) (AID 2282931). The settings on record: HepG2 Attagene cis-factorial AP-1 reporter mRNA; actives raise or lower the signal. The gist of the method:
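HepG2 cells transiently transfected with cis-element-driven reporter transcription units, dosed for 24 hours. Reporter mRNA measured by RT-PCR, 6-FAM labelling, HpaI digestion and capillary electrophoresis. Bidirectional fitting against DMSO baseline.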

Test [7] can be described thus: ATG_AP_2_CIS: Attagene CIS-FACTORIAL HepG2 Assay for human Activator Protein 2 (AP-2) (AID 2282932). Conditions: HepG2 AP-2 cis-reporter, Attagene transcription factor profiling; actives raise or lower the signal. The gist of the method: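 Assay in transfected HepG2 with promoter-regulated reporters, 24 h incubation after dosing. Signal is reporter mRNA fluorescence (RT-PCR, capillary electrophoresis), analysed for both increases and decreases relative to DMSO controls.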

Test [8] is described as follows: ATG_BRE_CIS: Attagene CIS-FACTORIAL HepG2 Assay for human Bone Morphogenetic Protein (BMP) Response Element (BRE) (AID 2282933). Conditions: HepG2 BMP response element reporter, Attagene transcription factor profiling; actives raise or lower the signal. The gist of the method:
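Multiplexed cis-reporter assay, HepG2, 24 h exposure. mRNA from reporter units quantified via RT-PCR/CE; DMSO baseline; bidirectional curve fit.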

In test [9] the target is Retinoic acid receptor alpha (Homo sapiens) (UniProt P10276). The experiment in a line: ATG_DR5_RAR_CIS: Attagene CIS-FACTORIAL HepG2 Assay for human Retinoic Acid Receptor Alpha (RARE), DR5 submotif (AID 2282934).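 As to AC50: reporter responds to endogenous RAR alpha beta and gamma in HepG2 not RARA alone.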 Conditions: HepG2 Attagene cis-factorial RARE DR5 reporter, mRNA; actives raise or lower the signal. The gist of the method:
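Endpoint fitted in both directions relative to DMSO as negative control. It reflects DR5 cis-element reporter mRNA induction in transiently transfected HepG2 cells, measured 24 h after dosing through RT-PCR and fluorescent capillary electrophoresis.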

Test [10] can be described thus: ATG_E_Box_CIS: Attagene CIS-FACTORIAL HepG2 Assay for human Enhancer Box (E-box) (AID 2282936). Conditions: HepG2 E-box cis-reporter transcription, actives raise or lower the signal. A digest of the protocol: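 Measured 24 h post-dosing in HepG2 cells transfected with multiple cis-regulated reporter units, signal being reporter mRNA induction detected by fluorescent RT-PCR with capillary electrophoresis; gain or loss fitted against DMSO.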

Test [11] in a line: ATG_M_61_CIS: Attagene CIS-FACTORIAL HepG2 Assay for M61 Transcription Factor (Internal Marker) (AID 2282937). Conditions: HepG2 Attagene CIS-FACTORIAL M61 internal marker reporter; actives raise or lower the signal. The gist of the method:
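HepG2 cells transiently transfected with multiplexed cis-promoter reporter units reporting endogenous transcription factor activity, measured 24 h after dosing. Reporter mRNA quantified by RT-PCR and capillary electrophoresis; bidirectional fit against DMSO baseline.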

Test [12] in a line: ATG_M_19_CIS: Attagene CIS-FACTORIAL HepG2 Assay for M19 Transcription Factor (Internal Marker) (AID 2282939). The settings on record: HepG2 Attagene CIS-FACTORIAL M19 internal marker reporter; actives raise or lower the signal. A digest of the protocol: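 Signals come from fluorescence of labelled reporter-specific PCR fragments resolved by capillary electrophoresis, following 24 h treatment of HepG2 cells transfected with cis-promoter reporter units; activity was fitted in both directions relative to DMSO.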

A short description of test [13]: ATG_ERE_CIS: Attagene CIS-FACTORIAL HepG2 Assay for Estrogen Response Element (ERE) (AID 2282940). Conditions: HepG2 ERE cis-reporter, Attagene RNA transcript; actives raise or lower the signal. A digest of the protocol: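 Fluorescence of capillary-separated, FAM-labelled reporter cDNA fragments indicates reporter mRNA levels in HepG2 cells exposed to chemicals for 24 h. Transient transfection with cis-regulated units; data fitted in both directions against DMSO.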

Test [14] in a line: ATG_Ets_CIS: Attagene CIS-FACTORIAL HepG2 Assay for human Erythroblast Transformation Specific (ETS) (AID 2282941). Conditions: HepG2 ETS cis-reporter transcription, actives raise or lower the signal. A digest of the protocol:
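Multiplexed reporter transcript profiling: HepG2, 24 h treatment, total RNA to cDNA, PCR, 6-FAM labelling, HpaI cut, capillary electrophoresis. Gain- or loss-of-signal fitted against DMSO.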

In test [15] the target is Hepatocyte nuclear factor 3-beta (Homo sapiens) (UniProt Q9Y261). The experiment in a line: ATG_FoxA2_CIS: Attagene CIS-FACTORIAL HepG2 Assay for human Forkhead box A2 (FOXA2) (AID 2282942). Conditions: HepG2 cis-reporter transcription factor activity, 24 h; actives raise or lower the signal. The gist of the method:
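HepG2 transiently transfected with a multiplexed cis-promoter reporter library read endogenous FOXA2 activity. After 24 h compound exposure, reporter mRNA was quantified by RT-PCR, HpaI digestion and capillary electrophoresis. Bidirectional fit against DMSO.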

Test [16] in a line: ATG_FoxO_CIS: Attagene CIS-FACTORIAL HepG2 Assay for human Forkhead box O (FoxO) (AID 2282943). Conditions: HepG2 Attagene cis-reporter, FoxO element, mRNA; actives raise or lower the signal. The gist of the method: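 Values reflect reporter mRNA induction or loss in HepG2 cells 24 h post-dosing, fitted bidirectionally with DMSO as negative control and baseline. Detection used RT-PCR and fluorescence capillary electrophoresis.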

Test [17] can be described thus: ATG_GATA_CIS: Attagene CIS-FACTORIAL HepG2 Assay for human GATA Binding Protein (AID 2282944). Conditions: HepG2 GATA cis-element reporter, Attagene multiplex mRNA; actives raise or lower the signal. The gist of the method: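 After transfecting HepG2 cells with multiple cis-regulated reporter units, chemicals are dosed for 24 h; isolated RNA undergoes RT-PCR and fluorescent labeling before capillary electrophoresis, with activity expressed against DMSO.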

Test [18] can be described thus: ATG_GLI_CIS: Attagene CIS-FACTORIAL HepG2 Assay for human Zinc Finger Protein GLI1 (AID 2282945). The settings on record: HepG2, Attagene cis-factorial reporter mRNA, GLI element; actives raise or lower the signal. The gist of the method: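 HepG2 cells transiently transfected with cis-promoter multiplexed reporter units report endogenous transcription factor activity. After 24 h chemical exposure, reporter mRNA was quantified by RT-PCR, 6-FAM labelling, HpaI digestion and capillary electrophoresis, with bidirectional fitting against DMSO.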

Test [19] addresses Transcription factor E2F1 (Homo sapiens) (UniProt Q01094). The experiment in a line: ATG_E2F_CIS: Attagene CIS-FACTORIAL HepG2 Assay for human E2F Transcription Factor 1 (AID 2282935). Conditions: HepG2 Attagene cis-reporter, E2F reporter RNA transcripts; actives raise or lower the signal. The gist of the method: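 In this cis-factorial format, endogenous factor activity drives transfected reporters in HepG2; transcripts collected at 24 h are quantified by fluorescence after RT-PCR and capillary separation.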

Test [20] can be described thus: ATG_EGR_CIS: Attagene CIS-FACTORIAL HepG2 Assay for human Early Growth Response 1 (EGR1) (AID 2282938). The settings on record: HepG2 Attagene CIS-FACTORIAL EGR reporter mRNA; actives raise or lower the signal. The gist of the method:
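HepG2 cells transiently transfected with cis-element-driven multiplexed reporter units, dosed for 24 h. EGR1-element reporter mRNA quantified by RT-PCR, 6-FAM labelling, HpaI digestion and capillary electrophoresis; bidirectional fit versus DMSO.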

Chain of Hepatocyte nuclear factor 3-beta (Homo sapiens) (Q9Y261 whole entry, looked up): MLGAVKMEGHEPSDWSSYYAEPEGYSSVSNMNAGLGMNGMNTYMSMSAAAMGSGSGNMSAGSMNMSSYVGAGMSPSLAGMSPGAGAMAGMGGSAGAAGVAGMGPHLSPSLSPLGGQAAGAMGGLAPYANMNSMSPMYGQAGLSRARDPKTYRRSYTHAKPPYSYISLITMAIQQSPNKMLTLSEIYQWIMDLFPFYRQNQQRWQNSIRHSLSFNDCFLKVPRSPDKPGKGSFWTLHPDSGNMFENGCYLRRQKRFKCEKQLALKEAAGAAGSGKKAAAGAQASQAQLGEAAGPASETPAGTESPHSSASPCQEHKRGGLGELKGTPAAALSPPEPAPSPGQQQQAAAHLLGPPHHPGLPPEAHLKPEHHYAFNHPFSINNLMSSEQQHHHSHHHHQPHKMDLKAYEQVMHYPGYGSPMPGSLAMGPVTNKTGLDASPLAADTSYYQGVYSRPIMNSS
Chain of CCAAT/enhancer-binding protein beta (Homo sapiens) (P17676 whole entry, looked up): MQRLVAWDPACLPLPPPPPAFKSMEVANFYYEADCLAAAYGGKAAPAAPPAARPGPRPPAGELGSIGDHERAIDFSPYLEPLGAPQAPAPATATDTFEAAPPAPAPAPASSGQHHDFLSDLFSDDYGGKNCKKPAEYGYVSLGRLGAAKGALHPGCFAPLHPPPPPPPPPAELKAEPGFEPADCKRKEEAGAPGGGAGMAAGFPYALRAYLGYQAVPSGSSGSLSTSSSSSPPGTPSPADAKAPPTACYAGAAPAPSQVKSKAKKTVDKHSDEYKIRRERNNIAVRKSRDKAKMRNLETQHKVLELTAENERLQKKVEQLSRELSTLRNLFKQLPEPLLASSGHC
Chain of Aryl hydrocarbon receptor (Homo sapiens) (P35869 whole entry, looked up): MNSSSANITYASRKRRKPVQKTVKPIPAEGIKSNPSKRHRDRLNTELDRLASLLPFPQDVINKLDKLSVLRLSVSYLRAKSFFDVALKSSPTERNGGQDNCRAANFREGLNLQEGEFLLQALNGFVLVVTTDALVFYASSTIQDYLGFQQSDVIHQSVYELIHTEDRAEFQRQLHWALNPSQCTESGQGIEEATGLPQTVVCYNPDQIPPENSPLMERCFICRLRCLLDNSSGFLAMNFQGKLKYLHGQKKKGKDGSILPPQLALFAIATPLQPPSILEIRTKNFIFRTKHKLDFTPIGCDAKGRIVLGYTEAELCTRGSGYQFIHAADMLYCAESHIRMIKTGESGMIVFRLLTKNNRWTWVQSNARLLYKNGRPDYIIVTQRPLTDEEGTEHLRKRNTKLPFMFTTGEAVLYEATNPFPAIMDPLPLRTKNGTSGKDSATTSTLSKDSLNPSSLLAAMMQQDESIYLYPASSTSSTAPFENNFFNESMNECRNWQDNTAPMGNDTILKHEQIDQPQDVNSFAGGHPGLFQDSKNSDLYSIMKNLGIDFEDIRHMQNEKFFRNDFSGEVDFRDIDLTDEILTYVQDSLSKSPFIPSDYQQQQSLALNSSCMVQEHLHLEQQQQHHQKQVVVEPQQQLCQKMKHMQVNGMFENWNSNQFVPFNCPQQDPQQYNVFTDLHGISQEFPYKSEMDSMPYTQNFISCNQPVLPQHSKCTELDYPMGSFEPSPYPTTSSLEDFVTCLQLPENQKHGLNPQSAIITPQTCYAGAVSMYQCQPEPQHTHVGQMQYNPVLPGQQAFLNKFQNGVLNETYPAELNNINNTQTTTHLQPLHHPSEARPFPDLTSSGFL
Chain of Retinoic acid receptor alpha (Homo sapiens) (P10276 whole entry, looked up): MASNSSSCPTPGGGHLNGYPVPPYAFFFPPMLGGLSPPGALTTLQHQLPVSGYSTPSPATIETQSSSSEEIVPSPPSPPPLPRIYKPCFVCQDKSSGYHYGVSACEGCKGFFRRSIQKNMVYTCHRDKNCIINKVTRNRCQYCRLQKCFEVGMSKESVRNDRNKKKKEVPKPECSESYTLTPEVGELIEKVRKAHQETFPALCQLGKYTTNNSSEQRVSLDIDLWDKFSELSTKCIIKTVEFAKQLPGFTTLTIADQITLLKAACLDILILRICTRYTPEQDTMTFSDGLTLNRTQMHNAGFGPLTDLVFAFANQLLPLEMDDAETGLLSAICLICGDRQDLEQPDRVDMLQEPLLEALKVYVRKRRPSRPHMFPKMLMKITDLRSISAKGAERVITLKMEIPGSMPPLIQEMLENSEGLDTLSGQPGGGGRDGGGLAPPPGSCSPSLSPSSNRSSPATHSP
Chain of Transcription factor E2F1 (Homo sapiens) (Q01094 whole entry, looked up): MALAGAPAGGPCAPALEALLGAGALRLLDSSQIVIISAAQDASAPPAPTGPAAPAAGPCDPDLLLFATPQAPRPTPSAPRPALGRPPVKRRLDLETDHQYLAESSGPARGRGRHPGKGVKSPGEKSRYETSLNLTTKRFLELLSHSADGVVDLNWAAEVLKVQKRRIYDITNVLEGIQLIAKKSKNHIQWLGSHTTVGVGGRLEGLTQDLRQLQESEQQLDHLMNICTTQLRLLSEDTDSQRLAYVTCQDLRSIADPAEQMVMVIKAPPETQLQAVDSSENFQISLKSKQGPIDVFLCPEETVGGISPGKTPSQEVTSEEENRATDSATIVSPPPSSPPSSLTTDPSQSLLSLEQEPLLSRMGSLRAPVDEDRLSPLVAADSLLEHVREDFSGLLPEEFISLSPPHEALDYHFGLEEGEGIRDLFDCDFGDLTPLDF

For `O=C(O)c1ccccc1C(=O)OCc1ccccc1`, the outcome in test [1], in test [2], in test [3], in test [4], in test [5] and in test [6] was inactive. Further, the compound was called inactive in [7], in [8], in test [9], in [10], in [11] and in [12]. For the same compound, the call in test [13], in test [14], in test [15], in [16], in test [17] and in test [18] was inactive.
As for `C[C@]12CC[C@@H]3c4ccc(O)cc4CC[C@H]3[C@@H]1CC[C@H]2O`, the compound was called inactive in [1], in [2], in test [4], in test [5], in [6] and in test [7]. Further, the compound was called inactive in test [8], in test [9], in test [10], in [11], in test [12] and in test [14]. Moreover, the compound was called inactive in [15], in test [16], in test [17] and in test [18]. Also, the AC50 in test [3] was 27.5 µM (active) [middle of 4 runs]; in test [5], 49 µM (active); in test [9], 5.92 µM (active); in test [10], 19.8 µM (active).
As for `c1ccc(C[n+]2cccc3ccccc32)cc1`, the result in test [1], in test [2], in test [4], in test [7], in test [8] and in test [9] was inactive. Moreover, the compound was called inactive in test [19], in test [10], in test [11], in [20], in [12] and in [14]. Further, the outcome in test [15], in test [16], in test [17] and in test [18] was inactive. Also, the AC50 in test [3] was 100 µM (active); in test [5], 69.6 µM (active); in [6] it was 41.1 µM (active); in test [13], 74.1 µM (active).
For `Clc1cc(Cl)c2c(c1)N=C1CCCCCN1C2`, the compound was classed as inactive in test [1], in test [2], in [3], in test [5], in test [6] and in test [7]. In addition, the result in test [8], in test [9], in test [11], in [20], in test [12] and in test [13] was inactive. Besides, the result in test [14], in [15], in test [16], in test [17] and in test [18] was inactive. The half-maximal activity concentration (AC50) in test [4] was 78.1 µM (active); in test [10], 50 µM (active).
With `CCN(Cc1cccnc1)C(=O)c1cccc(Cl)c1[C@]1(C)C(=O)N(Cc2ccc(OC)cc2OC)c2ccc(Cl)cc21`, the AC50 in [1] was 10.8 µM (active); in test [3], 8.21 µM (active); in [4] it was 7.45 µM (active); in test [5], 1.75 µM (active); in [6], 10.3 µM (active); in test [9], 0.293 µM (active). For the same compound, in test [19], the concentration at half-maximal activity (AC50) was 7.42 µM (active). The outcome in test [2], in test [7], in test [8], in test [10], in [11] and in test [12] was inactive. In addition, the compound was classed as inactive in [13], in test [14], in [15], in [16], in test [17] and in test [18].
